Source: PubChem
An excerpt weighted towards active compounds, which were near 12% of everything screened.
G9a block = blocks human histone lysine methyltransferase G9a | Q96KQ7 | G9a H3K9 monomethylation, AlphaScreen, 2 h | Potency, µM (top dose mostly 102 µM), for the others: at the highest dose activity, negative = inhibition, usual class: inhibitors | actives 8.8% (n = 350,000) | AID 504332; also: % is scaled to controls: 0 for no effect and ±100 for the full control effect; nearly all actives have a fitted effect of over 75% in size
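Quantitative HTS format: methyltransferase activity on a biotin-tagged H3K9 peptide is measured by AlphaScreen, using a rabbit anti-monomethyl-H3K9 antibody with streptavidin donor and anti-IgG acceptor beads. Final levels are 20 nM enzyme, 500 nM peptide, 20 uM SAM; 2 h RT.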
HP1b chromo inh = inhibitors of HP1-beta chromodomain binding to methylated histone tails. AlphaScreen HP1-beta / biotin-H3K9me3 peptide binding. P83916. actives 0.56% (n = 390,000). AID 540317. Potency, µM (series often up to 114 µM), inactives show at the highest dose activity change, negative = inhibition, hits mostly inhibitors; also: nearly all actives have a fitted effect of over 70% in size
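HP1-beta protein (50 nM final) preincubated 30 min at room temperature with biotinylated H3(1-18)K9me3 peptide (50 nM) in PBS pH 7.4, 0.01% Tween-20, then compound added for 30 min. AlphaScreen streptavidin donor/nickel chelate acceptor beads (10 ug/mL final), 30 min dark, luminescence read.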
JMJD2A Tudor = inhibitors of human JMJD2A Tudor domain | Potency, µM (series often up to 114 µM), for inactives: at the top dose activity change, negative = inhibition, most hits filed as inhibitors | AID 504339 | AlphaScreen JMJD2A-Tudor / H3K4me3 peptide binding | actives 4.4% (n = 390,000) | O75164; also: % is scaled to controls: 0 for no effect and ±100 for the full control effect; nearly all actives have a fitted effect of over 50% in size
L3MBTL1 block = inhibitors of human L3MBTL1; Q9Y468; AlphaScreen L3MBTL1–H3K9me1 peptide binding; Potency, µM (series often up to 57.1 µM), inactives show top-dose activity, negative = inhibition, actives largely listed as inhibitors; actives 0.66% (n = 230,000); also: % is scaled to controls: 0 for no effect and ±100 for the full control effect; nearly all actives have a fitted effect of over 60% in size
Target sequence (Q9Y468 whole entry, looked up): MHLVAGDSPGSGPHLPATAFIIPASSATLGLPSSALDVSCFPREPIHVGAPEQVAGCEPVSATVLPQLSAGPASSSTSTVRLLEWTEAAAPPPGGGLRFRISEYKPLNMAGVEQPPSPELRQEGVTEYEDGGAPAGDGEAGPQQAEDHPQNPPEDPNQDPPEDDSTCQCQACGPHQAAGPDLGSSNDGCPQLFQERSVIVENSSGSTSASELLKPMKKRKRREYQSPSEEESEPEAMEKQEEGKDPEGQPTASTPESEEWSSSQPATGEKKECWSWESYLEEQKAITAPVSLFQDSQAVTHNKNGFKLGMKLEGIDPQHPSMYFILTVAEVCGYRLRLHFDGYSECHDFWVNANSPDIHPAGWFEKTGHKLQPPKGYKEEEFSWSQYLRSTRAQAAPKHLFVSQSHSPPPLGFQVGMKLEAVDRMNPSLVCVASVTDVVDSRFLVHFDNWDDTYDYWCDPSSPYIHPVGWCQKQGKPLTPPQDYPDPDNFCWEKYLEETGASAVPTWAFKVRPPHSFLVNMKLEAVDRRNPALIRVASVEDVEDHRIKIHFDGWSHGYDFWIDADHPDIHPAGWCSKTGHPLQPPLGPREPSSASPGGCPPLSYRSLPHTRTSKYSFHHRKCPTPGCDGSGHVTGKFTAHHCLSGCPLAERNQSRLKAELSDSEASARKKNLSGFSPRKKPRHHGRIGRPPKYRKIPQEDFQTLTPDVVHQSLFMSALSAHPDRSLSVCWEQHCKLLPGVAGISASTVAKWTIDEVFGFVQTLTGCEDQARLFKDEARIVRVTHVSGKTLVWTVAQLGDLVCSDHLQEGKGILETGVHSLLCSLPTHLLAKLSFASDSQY
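Displacement of a biotinylated histone H3(1-15) peptide monomethylated at Lys9 (75 nM) from L3MBTL1 (50 nM) was measured by AlphaScreen after a 30 min room-temperature compound incubation; cefsulodin titration served as intraplate control.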
Sfp inh = blocks B. subtilis Sfp PPTase activity; AID 1490; Q9F4F7; Biochemical Sfp PPTase activity, qHTS; Potency, µM, without a hit: largest response in the series, negative = inhibition, usual class: inhibitors; actives 3.5% (n = 310,000);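 also: the enzyme is Sfp with the accession as filed and its product quenches rhodamine fluorescence; 0% = enzyme reaction without inhibitor and -100% = no enzyme wells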
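Sfp 15 nM + cpd, 15 min RT; start w/ rhodamine-CoA 5 uM, BHQ-2-YbbR 12.5 uM (final); 50 mM Hepes pH 7.6, 10 mM MgCl2, 0.01% NP-40, 0.01% BSA; read 525/598 nm at 0 and 30 min.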
BAZ2B inh = blocks human BAZ2B; Q9UIF8; AlphaScreen BAZ2B-H3K14Ac peptide displacement; Potency, µM (top dose mostly 114 µM), without a hit: at the top dose activity change, negative = inhibition, actives largely listed as inhibitors; AID 504333; actives 4.4% (n = 360,000); also: % is scaled to controls: 0 for no effect and ±100 for the full control effect; nearly all actives have a fitted effect of over 60% in size
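AlphaScreen displacement of biotin-H3(5-23)K14Ac peptide (50 nM final) from BAZ2B (50 nM final) in PBS pH 7.4, 0.01% Tween-20; complex preformed 30 min RT, then compounds (top 110 uM) 30 min RT, beads 20 min dark.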
An asterisk follows results filed as active; u = inconclusive; x = no result shown; ! = not active in a repeat; [ ] = dose if it differs, or a comment. Calls follow the shape of the dose curve; as a rule, active = well fitted curve in the direction sought with a large enough effect; inconclusive = small, poorly fitted or top-dose-only effect, or another doubt; inactive = no such curve, though single readings can be large; an effect the other way counts as inactive or inconclusive. Potency is read from the fitted curve at half-maximal effect.

SMILES	G9a block	HP1b chromo inh	JMJD2A Tudor	L3MBTL1 block	Sfp inh	BAZ2B inh
COc1ccc(-c2cc3ccc(O)c(CN4CCOCC4)c3oc2=O)cc1OC	15%[59 µM]	70%[57 µM]	3%	x	x	69%
CCC1(C)Cc2c(sc3nc(SC)[nH]c(=S)c23)CO1 (stereo not given)	-4%	13%	-19%	x	3%	-15%
O=C(O)c1ccc(N2C(=O)CC(N3CCN(c4cccc(Cl)c4)CC3)C2=O)cc1 (stereo not given)	11%[0.501 µM]	54%	-9%	7%[2.29 µM]	-6%	5%
CCC(Sc1ncnc2sc3c(c12)CCCC3)C(=O)OC(C)C (stereo not given)	164%[59 µM]	104%	82%	x	x	178%
OC(COC1CCCCC1)CN1CCN(c2ccccc2)CC1 (stereo not given)	-25%	23%	-13%	1%	-3%	27%
COc1cc2c(c(OC)c1OC)C(=O)CO2	x	4%	-9%	x	x	x
O=C(NCc1ccco1)C(=S)N1CCCC1	32µM*	18%	0%	-1%	35%	-13%
COC(=O)C1=C(C)NC(=O)/C1=C\c1cc(C)n(-c2ccccc2)c1C	40µM*	-15%	u	x	u	u
O=C(N/N=C/c1c(O)ccc2ccccc12)c1[nH]ncc1Br	8%[59 µM]	19%	-17%	-17%	-21%	-2%
CCOC(=O)[C@]1(C(NC(=O)OC)c2cccc(F)c2)CCCC1=O (stereo not given in full)	x	x	x	x	12%	x
Cc1ccc2oc3c(c(=O)c2c1)C(c1ccccc1F)N(CCCN1CCOCC1)C3=O (stereo not given)	7%[59 µM]	12%	-13%	x	x	-13%
O=C(NCCc1ccc(Cl)cc1)c1cc(-c2ccccn2)nc2ccccc12	18%[59 µM]	-1%	22µM*	x	-15%	-21%
COc1ccccc1-c1nc(SCc2ccccn2)n[nH]1	50µM*	17%	-14%	11%	9%	10%
C=CCn1c(C)cc(C(=O)CSc2nc3ccccc3c(=O)[nH]2)c1C	50µM*	-24%	-9%[11.4 µM]	-3%	u	u
Cc1cc(S(=O)(=O)NC(C)c2nnc3ccccn23)ccc1Br (stereo not given)	x	12%	-18%	3%	x	x
COc1ccc(NS(=O)(=O)c2ccc3c(c2)Cc2ccccc2-3)cn1	-11%[59 µM]	-5%	-30%	-5%	71µM*	-37%
Cc1ccc2scc(N3CCCCC3C)c(=O)c2c1 (stereo not given)	-50%[59 µM]	5%[57 µM]	u	x	x	-27%
N#Cc1ccc(C=NN2CCCCCC2)cc1	x	u	35µM*	x	x	x
COc1cccc(CNC(=O)c2ccc(N3CCOCC3)c([N+](=O)[O-])c2)c1	-7%	-2%	-13%	x	18%	-23%
COc1ccc(S(=O)(=O)Nc2ccc(N3CCOCC3)cc2)cc1[N+](=O)[O-]	45µM*	33%	-15%	-5%	-17%	-30%
O=S(=O)(Nc1ccncc1)c1ccc(Cl)cc1	-10%[59 µM]	23%	1%	x	8%	2%
COc1ccc(OC)c2c1C(=O)C(Cl)=C(Cl)C2=O	x	2.2µM*	0.89µM*	0%	0.5µM*	45µM*
COc1ccc(CC(=O)Nc2ccc(S(=O)(=O)N(C)C3CCN(C)CC3)cc2)cc1	3%[12.7 µM]	54%	-7%	-20%	x	8%
CCCOc1cccc(-c2cc(-c3n[nH]c(=S)n3CC)c3ccccc3n2)c1	-1%[0.0925 µM]	-29%	u	-5%	-26%	u
COc1c(C)cccc1C(=O)NC(=S)Nc1cccc2nsnc12	45µM*	36%	-2%	-9%	u	-21%
SMILES	G9a block	HP1b chromo inh	JMJD2A Tudor	L3MBTL1 block	Sfp inh	BAZ2B inh
S=C(Nc1ccc2nc(-c3ccccn3)c(-c3ccccn3)nc2c1)N1CCCCC1	-4%	67%	3%	3%	0%	-18%
COc1ccccc1NC(=O)Cn1c(=O)oc2cc(S(=O)(=O)NCc3ccccc3)ccc21	12%[59 µM]	47%	-3%	x	x	2%
COc1ccc(NC(=O)C(C)NS(=O)(=O)c2ccccc2)cc1Cl (stereo not given)	-3%[12.7 µM]	29%	-11%	4%	18%	11%
Cn1ccnc1C(O)c1ccco1 (stereo not given)	u	-7%	56µM*	-10%[11.4 µM]	u	4%
O=C(CCOc1ccccc1)N1CCN(c2ccc(O)cc2)CC1	u	u	u	-24%	50µM*	u
CCN1CCN(c2cc(C)c3cc(NC(=S)N4CCCC4)ccc3n2)CC1	u	23%	-18%	-26%	17%	-3%
O=[N+]([O-])c1c(Nc2ccccc2)ccc2nonc12	-12%[59 µM]	17%	-7%	-8%	3%	6%
COc1ccc(NC(=O)C2=C(C)Nc3ncnn3C2c2ccc[nH]2)cc1 (stereo not given)	8%[59 µM]	20%[57 µM]	-7%	x	x	-22%
CSc1ccc(C(=O)c2[nH]c(=O)[nH]c2C)cc1	11µM*!	11%	-23%	10%	-12%	-1%
OCCCc1ccccc1	x	x	x	x	-2%	x
CCc1cc2c(CN3CCN(Cc4ccccc4)CC3)cc(=O)oc2cc1O	45µM*	41%	u	x	-12%	u
Cc1ccccc1NS(=O)(=O)c1nnc(NC(=O)c2ccccc2C)s1	-39%[59 µM]	25%	u	x	8%	28µM*!
O=C(O)c1ccc(Nc2nc(-c3ccc([N+](=O)[O-])cc3)nc3ccccc23)cc1	7%	-8%	u	x	50µM*	50µM*
O=C(Nc1ccccc1Cl)C(Cl)C(=O)c1ccccc1 (stereo not given)	40µM*	20%	-15%	x	13%	u
COc1ccc(/C=N/N(C)C2=NCCN2)c(OC)c1OC	8%	25%	-3%	x	2%	-3%
O=C(OC(c1ccccc1)c1nccc2ccccc12)c1ccccc1 (stereo not given)	x	44%	6%	x	x	x
COc1ccccc1N1CCN(S(=O)(=O)c2c[nH]c(=O)[nH]c2=O)CC1	20µM*	40%	0%	-9%	x	9%
S=c1[nH]nc(Cc2ccccc2)n1-c1ccccc1	8.9µM*	23%	4µM*	2%	-8%	3%
CCN1CCN(C(=S)NC(=O)/C=C/c2cccs2)CC1	50µM*	28%	-10%	16%	-9%	-3%
COc1ccc(/C=C2\SC(=O)N(CCCC(=O)Nc3ccc(C(=O)O)cc3)C2=O)cc1OC	9%	15%	-4%	x	8%	-2%
CCCCC(=O)Nc1ccc(NC(=O)c2ccc(C)c([N+](=O)[O-])c2)cc1OC	7%[59 µM]	14%	-6%	8%	10%	3%
